What all share (design): scale not given: direction of the effect not stated beside the values
For assay [1], the target named is Protein translocase subunit SecA (Escherichia coli (strain K12)) (UniProt P10408). As to the kind of experiment: Assay to Identify E. coli SecA ATPase Inhibitors. It counts as functional. The following applies: 30 µM.
Assay [2] deals with T1, Ubiquitin-activating enzyme e1, putative (Leishmania donovani (strain BPK282A1)) (UniProt E9BSI1).
T1 sequence (whole entry): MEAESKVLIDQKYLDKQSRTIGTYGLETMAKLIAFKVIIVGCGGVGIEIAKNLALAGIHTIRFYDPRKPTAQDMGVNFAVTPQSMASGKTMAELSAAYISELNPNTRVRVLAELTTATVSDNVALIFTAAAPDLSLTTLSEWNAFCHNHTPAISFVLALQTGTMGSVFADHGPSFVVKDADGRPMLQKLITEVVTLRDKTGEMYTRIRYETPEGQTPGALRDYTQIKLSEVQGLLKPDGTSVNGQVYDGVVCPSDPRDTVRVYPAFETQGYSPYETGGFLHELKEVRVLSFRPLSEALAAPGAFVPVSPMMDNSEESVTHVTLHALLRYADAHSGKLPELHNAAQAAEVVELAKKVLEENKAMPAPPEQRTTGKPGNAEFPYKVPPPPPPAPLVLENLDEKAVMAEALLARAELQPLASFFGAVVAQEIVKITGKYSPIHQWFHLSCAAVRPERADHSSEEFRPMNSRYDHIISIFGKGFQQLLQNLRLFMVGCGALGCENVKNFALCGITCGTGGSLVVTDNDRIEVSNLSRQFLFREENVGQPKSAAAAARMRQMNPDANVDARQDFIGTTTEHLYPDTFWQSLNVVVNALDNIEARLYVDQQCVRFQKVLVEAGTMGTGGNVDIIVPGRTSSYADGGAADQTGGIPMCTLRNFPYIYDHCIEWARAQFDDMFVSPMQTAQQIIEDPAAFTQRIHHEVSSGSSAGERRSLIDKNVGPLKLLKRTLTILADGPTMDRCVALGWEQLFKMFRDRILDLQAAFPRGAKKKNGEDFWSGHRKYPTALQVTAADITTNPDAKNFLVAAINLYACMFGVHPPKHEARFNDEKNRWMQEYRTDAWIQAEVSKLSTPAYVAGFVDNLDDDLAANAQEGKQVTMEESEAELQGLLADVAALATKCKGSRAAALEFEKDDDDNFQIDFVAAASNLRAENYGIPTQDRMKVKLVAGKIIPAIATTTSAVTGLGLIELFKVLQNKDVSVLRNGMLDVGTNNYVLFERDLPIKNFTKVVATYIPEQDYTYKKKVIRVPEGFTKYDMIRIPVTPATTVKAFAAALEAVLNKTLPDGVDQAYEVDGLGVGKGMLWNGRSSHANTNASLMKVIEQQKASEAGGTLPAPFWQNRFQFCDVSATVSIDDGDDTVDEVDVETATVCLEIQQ
As to the kind of experiment: Leishmania donovani Ubiquitin Activating Enzyme (LdE1). It counts as functional. The following applies: 30 µM.

Assay [3] deals with AMP-activated protein kinase, AMPK (Homo sapiens) (UniProt P54646+O43741+P54619+Q9UGJ0+Q9Y478+Q13131+Q9UGI9). As to the kind of experiment: AMP-dependent Kinase enzyme assay. An in vitro enzyme assay that detects ADP turnover that is directly proportional to AMPK activity. This uses naive AMPK that is activated during the assay with MK-8722. In kind it is functional. The conditions noted are these: 30 µM.

For assay [4], the target named is Sialic acid-binding Ig-like lectin 9 (Homo sapiens) (UniProt Q9Y336). As to the kind of experiment: Hs-Siglec9 ALPHAscreen SOP 20170721. The following applies: 10 µM. For orientation: In Alpha technology, singlet oxygen from a donor bead excites a nearby acceptor bead.
Sialic acid-binding Ig-like lectin 9 (Homo sapiens), sequence (Q9Y336 whole entry): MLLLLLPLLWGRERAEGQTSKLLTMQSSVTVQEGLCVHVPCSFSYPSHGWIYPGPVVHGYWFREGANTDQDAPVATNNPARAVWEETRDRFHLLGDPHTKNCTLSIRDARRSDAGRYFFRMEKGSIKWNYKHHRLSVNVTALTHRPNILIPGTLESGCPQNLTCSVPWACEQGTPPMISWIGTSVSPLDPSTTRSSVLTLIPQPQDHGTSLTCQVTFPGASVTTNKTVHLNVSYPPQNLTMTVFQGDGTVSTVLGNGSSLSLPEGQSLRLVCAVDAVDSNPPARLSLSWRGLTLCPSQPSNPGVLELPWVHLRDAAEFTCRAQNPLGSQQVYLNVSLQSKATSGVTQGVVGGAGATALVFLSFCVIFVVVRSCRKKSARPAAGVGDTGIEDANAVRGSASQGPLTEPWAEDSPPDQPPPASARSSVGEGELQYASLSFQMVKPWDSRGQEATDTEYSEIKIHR
The subject of the next assay is Trypanosoma cruzi. As to the kind of experiment: Trypanosoma cruzi phosphomannomutase and mannose-1-phosphate guanylyltransferase assay. In kind it is functional. The following applies: 10 µM.
The target of assay [5] is T2, Arginase-2, mitochondrial (Homo sapiens) (UniProt P78540).
T2 sequence (whole entry): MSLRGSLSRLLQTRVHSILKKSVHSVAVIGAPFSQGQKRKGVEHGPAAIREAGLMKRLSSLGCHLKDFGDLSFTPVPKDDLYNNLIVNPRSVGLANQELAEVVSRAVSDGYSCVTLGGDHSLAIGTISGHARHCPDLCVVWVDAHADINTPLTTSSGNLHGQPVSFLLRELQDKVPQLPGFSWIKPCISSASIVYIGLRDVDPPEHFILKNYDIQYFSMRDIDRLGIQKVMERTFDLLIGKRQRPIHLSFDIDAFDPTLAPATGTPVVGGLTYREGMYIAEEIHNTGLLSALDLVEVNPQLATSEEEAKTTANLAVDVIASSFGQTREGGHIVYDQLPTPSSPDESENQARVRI
As to the kind of experiment: in vitro enzyme assay to detect the production of urea directly proportional to the activity of Arginase II. Also: in the data most compounds retested in dose-response had high values. In kind it is functional. The conditions noted are these: 33.3 µM.

Assay [6] addresses T3, Proteasome subunit beta (Trypanosoma cruzi) (UniProt O96673).
T3 sequence (whole entry): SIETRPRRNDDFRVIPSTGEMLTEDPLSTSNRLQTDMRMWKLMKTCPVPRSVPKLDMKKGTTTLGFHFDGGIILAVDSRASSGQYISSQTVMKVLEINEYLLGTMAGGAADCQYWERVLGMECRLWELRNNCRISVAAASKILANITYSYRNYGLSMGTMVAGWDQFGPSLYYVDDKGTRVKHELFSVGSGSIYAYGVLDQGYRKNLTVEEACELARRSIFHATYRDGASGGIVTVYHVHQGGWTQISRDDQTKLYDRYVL
As to the kind of experiment: Trypanosoma cruzi proteasome chymotrypsin-like activity (TcProtChymo) assay. Also: in the data most compounds retested in dose-response had high values. It counts as functional. The conditions noted are these: 9.37 µM.

The species entered for the next assay is Homo sapiens. The experiment in a line: To identify inhibition of the IFN signalling (Jak-Stat) pathway via expression of an eGFP reporter gene under the control of an IFN-stimulated response element (ISRE) containing MxA promoter. It counts as functional. The conditions noted are these: 30 µM.
For assay [7], the target named is T4, Tyrosyl-tRNA synthetase, putative (Trypanosoma cruzi (strain CL Brener)) (UniProt Q4DSP6).
T4 sequence (whole entry): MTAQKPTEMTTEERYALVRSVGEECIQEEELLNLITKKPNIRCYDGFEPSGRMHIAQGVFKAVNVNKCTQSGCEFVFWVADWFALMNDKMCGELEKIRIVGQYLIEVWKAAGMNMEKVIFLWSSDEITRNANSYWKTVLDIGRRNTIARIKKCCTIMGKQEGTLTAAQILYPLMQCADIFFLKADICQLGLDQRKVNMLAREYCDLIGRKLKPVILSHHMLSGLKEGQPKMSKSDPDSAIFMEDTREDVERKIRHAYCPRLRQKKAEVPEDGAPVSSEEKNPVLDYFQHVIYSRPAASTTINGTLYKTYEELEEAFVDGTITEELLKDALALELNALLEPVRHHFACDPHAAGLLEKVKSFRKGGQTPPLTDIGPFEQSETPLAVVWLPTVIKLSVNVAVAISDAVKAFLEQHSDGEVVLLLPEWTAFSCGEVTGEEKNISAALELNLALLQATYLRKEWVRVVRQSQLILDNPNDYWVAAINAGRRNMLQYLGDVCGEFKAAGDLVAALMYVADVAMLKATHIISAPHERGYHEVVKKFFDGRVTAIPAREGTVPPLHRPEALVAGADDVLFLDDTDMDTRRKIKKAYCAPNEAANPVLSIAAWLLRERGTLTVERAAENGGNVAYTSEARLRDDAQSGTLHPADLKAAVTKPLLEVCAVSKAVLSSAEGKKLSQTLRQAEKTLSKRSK
As to the kind of experiment: Trypanosoma cruzi tyrosyl tRNA synthetase (TcYRS) _High Tyrosine SOP. Also: in the data most compounds retested in dose-response had high values. The following applies: 30 µM. It counts as functional.

Assay [8] deals with T4, Tyrosyl-tRNA synthetase, putative (Trypanosoma cruzi (strain CL Brener)). The experiment in a line: Trypanosoma cruzi tyrosyl tRNA synthetase (TcYRS) SOP. It counts as functional. The following applies: 30 µM.
Assay [9] concerns the target Chromo domain-containing protein 1 (Saccharomyces cerevisiae (strain ATCC 204508 / S288c) (Baker's yeast)) (UniProt P32657). As to the kind of experiment: ScCHD-1 Enzyme Inhibition Assay. Also: in the data most compounds retested in dose-response had high values. The following applies: 30 µM. It counts as functional.

For some of these results: Entries with a potency or affinity are not part of this list.

Results on eight compounds are retold here after ChEMBL document CHEMBL3988442, “University of Dundee, Small-Polar-MMV Screening Library” (2021).

Protein translocase subunit SecA (Escherichia coli (strain K12)), sequence (P10408 whole entry): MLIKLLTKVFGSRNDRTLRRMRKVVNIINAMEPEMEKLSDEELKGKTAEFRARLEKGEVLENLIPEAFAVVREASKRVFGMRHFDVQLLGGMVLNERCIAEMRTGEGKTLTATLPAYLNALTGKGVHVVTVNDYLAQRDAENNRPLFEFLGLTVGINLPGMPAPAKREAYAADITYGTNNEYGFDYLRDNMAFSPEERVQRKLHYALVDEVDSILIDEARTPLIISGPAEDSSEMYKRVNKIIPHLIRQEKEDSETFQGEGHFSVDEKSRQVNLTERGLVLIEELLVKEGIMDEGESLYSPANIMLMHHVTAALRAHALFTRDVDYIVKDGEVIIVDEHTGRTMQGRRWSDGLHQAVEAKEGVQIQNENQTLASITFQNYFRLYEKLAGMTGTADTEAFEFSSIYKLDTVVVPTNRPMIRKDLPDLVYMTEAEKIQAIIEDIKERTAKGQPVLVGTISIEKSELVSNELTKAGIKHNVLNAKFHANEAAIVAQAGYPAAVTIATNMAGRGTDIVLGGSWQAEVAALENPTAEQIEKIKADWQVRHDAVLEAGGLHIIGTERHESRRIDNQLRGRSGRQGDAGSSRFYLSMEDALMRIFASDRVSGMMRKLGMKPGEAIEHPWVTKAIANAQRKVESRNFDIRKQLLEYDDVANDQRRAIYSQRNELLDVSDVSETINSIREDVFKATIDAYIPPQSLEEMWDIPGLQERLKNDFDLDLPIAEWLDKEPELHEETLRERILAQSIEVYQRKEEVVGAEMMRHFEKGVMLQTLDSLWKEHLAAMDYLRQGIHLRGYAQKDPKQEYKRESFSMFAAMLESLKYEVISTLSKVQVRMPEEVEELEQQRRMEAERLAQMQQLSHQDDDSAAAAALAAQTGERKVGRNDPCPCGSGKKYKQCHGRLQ
Chromo domain-containing protein 1 (Saccharomyces cerevisiae (strain ATCC 204508 / S288c) (Baker's yeast)), sequence (P32657 whole entry, the tested form may be a part): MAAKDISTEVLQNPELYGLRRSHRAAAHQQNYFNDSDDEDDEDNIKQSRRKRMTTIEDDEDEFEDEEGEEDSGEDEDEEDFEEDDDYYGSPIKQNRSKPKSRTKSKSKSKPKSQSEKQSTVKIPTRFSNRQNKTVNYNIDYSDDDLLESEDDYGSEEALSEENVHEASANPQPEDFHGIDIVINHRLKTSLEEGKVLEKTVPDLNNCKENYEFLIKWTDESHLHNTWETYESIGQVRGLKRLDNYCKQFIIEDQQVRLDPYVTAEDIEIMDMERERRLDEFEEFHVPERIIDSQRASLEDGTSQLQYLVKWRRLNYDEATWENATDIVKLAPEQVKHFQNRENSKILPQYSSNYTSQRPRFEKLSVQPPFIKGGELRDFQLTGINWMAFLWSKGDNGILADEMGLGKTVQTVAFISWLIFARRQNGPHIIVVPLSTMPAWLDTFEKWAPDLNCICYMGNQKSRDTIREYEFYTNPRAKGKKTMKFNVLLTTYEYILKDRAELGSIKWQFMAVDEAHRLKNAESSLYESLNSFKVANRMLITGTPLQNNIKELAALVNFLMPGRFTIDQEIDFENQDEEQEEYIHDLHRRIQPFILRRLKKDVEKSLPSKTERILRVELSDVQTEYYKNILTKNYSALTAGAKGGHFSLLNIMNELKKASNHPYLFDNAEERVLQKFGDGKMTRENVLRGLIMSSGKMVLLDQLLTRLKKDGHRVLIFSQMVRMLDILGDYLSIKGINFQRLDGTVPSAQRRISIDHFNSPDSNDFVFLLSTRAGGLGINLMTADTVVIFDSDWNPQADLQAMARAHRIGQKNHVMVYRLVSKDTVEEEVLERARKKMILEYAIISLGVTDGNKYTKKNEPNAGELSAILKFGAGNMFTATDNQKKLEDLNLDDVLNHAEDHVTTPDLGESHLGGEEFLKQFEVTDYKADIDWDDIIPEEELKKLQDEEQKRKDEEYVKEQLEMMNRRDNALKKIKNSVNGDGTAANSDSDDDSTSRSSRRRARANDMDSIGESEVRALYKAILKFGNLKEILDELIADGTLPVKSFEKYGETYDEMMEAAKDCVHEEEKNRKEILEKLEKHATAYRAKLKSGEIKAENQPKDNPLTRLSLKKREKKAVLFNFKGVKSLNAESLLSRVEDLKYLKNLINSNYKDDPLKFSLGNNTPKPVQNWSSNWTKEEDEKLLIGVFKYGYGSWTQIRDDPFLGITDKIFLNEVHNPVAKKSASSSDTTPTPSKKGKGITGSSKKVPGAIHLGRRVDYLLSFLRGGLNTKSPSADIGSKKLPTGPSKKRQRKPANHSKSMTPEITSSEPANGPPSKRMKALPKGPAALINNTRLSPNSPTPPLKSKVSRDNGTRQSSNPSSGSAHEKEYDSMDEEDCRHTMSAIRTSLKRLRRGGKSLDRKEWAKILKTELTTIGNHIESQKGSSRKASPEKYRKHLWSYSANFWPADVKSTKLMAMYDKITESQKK

Turning to `O=C(c1cccc(CNS(=O)(=O)c2ccccc2F)c1)N1CCCC1`, the Percent Effect is -3.56% in assay [1]; 15.6% in assay [2]; 1.76% in assay [3]; 3.25% in assay [4]; 2.25% in the assay with Trypanosoma cruzi; 0.21% in assay [5]. In addition, the Percent Effect was 5.25% in [6]; 24.1% in the assay listed under Homo sapiens; 5.71% in assay [7]; 18.8% in assay [8]; -5.99% in [9].

Regarding `NC(=O)C1CN(C(=O)Nc2cc(Cl)cc(Cl)c2)CCO1` (stereo not drawn), the Percent Effect in assay [1] is -2.58%; in [2], 0%; in [3], 0.0499%; in assay [4], 4.99%; in the assay on Trypanosoma cruzi, 4.17%; in assay [5] it was -3.19%. The Percent Effect in [6] stood at 12.1%; in the assay filed under Homo sapiens it was 22.7%; in assay [7] it was 4.17%; in assay [8], 11.1%; in assay [9], 2.8%.

On to `O=C(CCc1nccs1)N1CCN(c2ccccc2F)CC1`, for which the Percent Effect in [1] is -4.98%; in assay [2], 7.59%; in [3], -1.29%; in assay [4], -1.48%; with Trypanosoma cruzi, 8.4%; in assay [5] it was -6.46%. Also, the Percent Effect was -2.05% in assay [6]; 5.18% in the assay filed under Homo sapiens; 2.46% in [7]; 8.86% in assay [8]; -2.22% in assay [9].

For the compound `O=C(NCc1csc(Br)c1)c1ccncc1`, the Percent Effect in [1] was -2.58%; in [2], 19%; in assay [3], 5.52%; in [4], 2.28%; with Trypanosoma cruzi, 0.103%; in assay [5] it was 2.8%. Also, the Percent Effect in [6] was 11.3%; in the assay filed under Homo sapiens it was 21.8%; in assay [7] it was -1.04%; in assay [8], 15.2%; in assay [9] it was -29.5%.

For the compound `Clc1ccc(CN2CCCC(Cn3cncn3)C2)c2ncccc12` (stereo not drawn), the Percent Effect in assay [1] is -5.66%; in [2] it was -7.79%; in assay [3], -0.804%; in assay [4], 1.38%; in the assay with Trypanosoma cruzi, 0.688%; in assay [5] it was -1.38%. In addition, the Percent Effect is 12% in [6]; -2.35% in the assay listed under Homo sapiens; 4.3% in assay [7]; 3.7% in assay [8]; 3.92% in [9].

For `CCS(=O)(=O)N1CCO[C@H]2[C@H](OCC3CCCC3)CC[C@@H]21`, the Percent Effect was -3.86% in [1]; 5.33% in assay [2]; 0.773% in assay [3]; 0.841% in assay [4]; 5.21% with Trypanosoma cruzi; -50.7% in assay [5]. Moreover, the Percent Effect in assay [6] was 7.01%; in the assay filed under Homo sapiens, 2.31%; in [7], 1.04%; in assay [8], 15%; in assay [9] it was -5.43%.

For `CC(C)COCC1CN(Cc2ccc3c(c2)OCO3)Cc2ncn(C)c21` (stereo not drawn), the Percent Effect is -6.14% in assay [1]; -5.41% in [2]; 10.1% in assay [3]; 2.92% in [4]; -1.17% with Trypanosoma cruzi; -3.75% in assay [5]. Besides, the Percent Effect in assay [6] was determined as 2.11%; in the assay listed under Homo sapiens it was 29.9%; in assay [7], 3.96%; in assay [8], 3.66%; in [9], 0.344%.

For `Cn1cc(-c2cnc(N3CCOCC3)nc2)cc1C(=O)N1CCOCC1`, the Percent Effect in assay [1] is -2.41%; in [2], 13.3%; in assay [3] it was 7.42%; in assay [4], 1.64%; in the assay on Trypanosoma cruzi, -0.984%; in assay [5] it was 2.56%. For the same compound, the Percent Effect in assay [6] was 1.32%; in the assay listed under Homo sapiens, 23.2%; in assay [7], 6.38%; in [8], 14.1%; in [9], -9.55%.
